The record followed here is the supplement of paper PMC10338343.

± gives the standard deviation.

The subject of the test is MILI (PIWIL2) piRISC loaded with piRNA #1 (26 nt). Briefly: pre-steady-state target cleavage rate (min^-1); guide: piRNA #1 5'p-UGAGGUAGUAGGUUGUAUAGUAUCCA; MIWI and MILI are mouse PIWI proteins and EfPiwi is from a freshwater sponge; tags in brackets are library labels; higher = faster piRNA-guided slicing of the target. The note with it: auxiliary factor: 500 nM mouse GTSF1. As to the method: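 Cleave-'n-Seq: a library of target RNAs (target site embedded in constant flanks, ACAGCATTCCGCGTTAGTGATATCCG... 5' flank; DNA-blocked outside the site) at 0.1 nM was incubated with 1 nM active mouse MILI or MIWI piRISC (synthetic 5'-monophosphorylated piRNA guide) with or without 500 nM mouse GTSF1 at 33 °C for 1 min to 16 h. Uncleaved targets were sequenced and normalised to non-target controls, and the pooled three trials were fitted to a burst-and-steady-state model to give the pre-steady-state cleavage rate (min^-1; k3 is constrained to at most 1e-4). Sequence is the target site only; target names encode pairing extent (gX:gY) and contiguous / 1-mismatch / 2-mismatch / bulge geometry. Fits with R² ≤ 0 are excluded.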
Regarding GGAGACGAUAGUAUACAUCCUACUACCUCA, the “pre-steady-state target cleavage rate” value came out at 0.232 ± 0.016.
With GGAGAGGAUACUAUACAACCUGCUACCUCA, the “pre-steady-state target cleavage rate” value turned out to be 0.066 ± 0.0089.
Take GGAGACCUUACUAUACAACCAACUUCCUCA: the “pre-steady-state target cleavage rate” value was found to be 0.00396 ± 0.0024.
As for GGAGACCUAUGUAUACAACCUACGACCUCA, the “pre-steady-state target cleavage rate” value was 0.0402 ± 0.0075.
For GGAGACCUAUCUAUUCAACCUUCUACCUCA, the “pre-steady-state target cleavage rate” value turned out to be 0.0069 ± 0.0028.
With GGAGACCAAACUAUACAACCUAGUACCUCA, the “pre-steady-state target cleavage rate” value was 0.0169 ± 0.0096.
For GGAGACCUUACUAUACAACCAUCUACCUCA, the “pre-steady-state target cleavage rate” value was 0.00422 ± 0.0032.
With GGAGACCUUACUAUACAACGAACUACCUCA, the “pre-steady-state target cleavage rate” value turned out to be 0.00385 ± 0.0021.
Consider GGAGACCAAACUAUACAACCUACUUCCUCA, for which the “pre-steady-state target cleavage rate” value was determined as 0.0841 ± 0.035.
GGAGACCAUACUAUACAACGUACUUCCUCA: the “pre-steady-state target cleavage rate” value came out at 0.0304 ± 0.0072.
For GGAGAGGAUACUAUACAAGCUUCUACCUCA, the “pre-steady-state target cleavage rate” value was found to be 0.0253 ± 0.0037.
In the case of GGAGACCUAUGAUAUGAACGCUACUACCUCA, the “pre-steady-state target cleavage rate” value is less than 0.0001.
On to GGAGACCUAUGUAUUCAACGUACUACCUCA, for which the “pre-steady-state target cleavage rate” value was found to be 0.00676 ± 0.0018.
On to GGAGACCAUACUAUACUACCAACUACCUCA, for which the “pre-steady-state target cleavage rate” value was 0.00547 ± 0.0022.
GGAGACCUAUCUUUACAACCAACUACCUCA: the “pre-steady-state target cleavage rate” value worked out at 0.0039 ± 0.0033.
Turning to GGAGACCUAUGAUAUGUUCCUACUACCAGA, the “pre-steady-state target cleavage rate” value was less than 0.0001.
For the sequence GGAGACCUAUCUAUACUACCUACUACCUCA, the “pre-steady-state target cleavage rate” value was 0.0815 ± 0.01.
To GGAGACCAUACUAUUCAACCUACUAGCUCA belongs 0.11 ± 0.019.
For the sequence GGAGUGGAUACUAUAAACCUACUACCUCA, the “pre-steady-state target cleavage rate” value came out at 0.0206 ± 0.0043.
On to GGAGACCAUACUAUACAACCUACUCACCUCA, for which the “pre-steady-state target cleavage rate” value stood at 0.169 ± 0.015.
For GGAGACCUAUCUAUACAACCUGCUACCUCA, the “pre-steady-state target cleavage rate” value stood at 0.0162 ± 0.0048.
As to GGAGUCGAUACUAUACAACCUACAACCUCA, the “pre-steady-state target cleavage rate” value worked out at 0.0405 ± 0.0054.
Consider GGAGAGGAUAGUUUACAACCUACUACCUCA, for which the “pre-steady-state target cleavage rate” value was found to be 0.0583 ± 0.0089.
With GGAGACCUAUCUAUUCAACCUACUACCACA, the “pre-steady-state target cleavage rate” value amounted to 0.144 ± 0.022.
To GGAGACCUUACUUAUCAACCUACUACCUCA belongs 0.0518 ± 0.014; to GGAGACCUAUCUUUACAACCUACUAGCUCA, 0.0374 ± 0.0091.
Regarding GGAGAGCAUACUAUACAACCUACAACCUCA, the “pre-steady-state target cleavage rate” value was determined as 0.133 ± 0.015.
Consider GGAGACCUAUGAAUACAACCUACUACCUUA, for which the “pre-steady-state target cleavage rate” value is 0.00551 ± 0.0022.
Under GGAGACCUAUCUAUAGAACCUACAACCUCA stands 0.00275 ± 0.0025; under GGAGACCUAUCUAUACAUCCUACUACCACA, 0.209 ± 0.025; under GGAGAGGAUACUAUACUUCCUACUACCUCA, 0.19 ± 0.015.
As to GGAGACCUAUGUAUACUACCUACUACCUGA, the “pre-steady-state target cleavage rate” value is 0.0173 ± 0.0042.
Under GGAGACGAUACUAUAGAACCUUCUACCUCA stands 0.00459 ± 0.0021; under GGAGACCUUACUAUACAACCUACUACCGCA, 0.19 ± 0.022.
Under GGAGACCUAAGCUAUACAACCUACUACCUCA stands 0.141 ± 0.028; under GGAGACCUAACUAUACUAGCUACUACCUCA, 0.12 ± 0.015.
As to GGAGAGGAUACUAUAGAACCUACUACCUCA, the “pre-steady-state target cleavage rate” value amounted to 0.166 ± 0.013.
As to GGAGACCUAUGAUAGCAACCUACUACCUCA, the “pre-steady-state target cleavage rate” value amounted to 0.00366 ± 0.0022.
Consider GGAGACCAUACUAUUCUACCUACUACCUCA, for which the “pre-steady-state target cleavage rate” value amounted to 0.178 ± 0.017.
For GGAGAGGUUACUAUACAACCUACUAGCUCA, the “pre-steady-state target cleavage rate” value turned out to be 0.00459 ± 0.0029.
